# From the supplement of paper PMC8728848
# Only a selection was taken, and the strongest signals are over-represented in it overall.
# B1: SSR1 (Sclerotium rolfsii), A0A0M3KL30 (protein)
# chain: TYKITVRVYQTNPDAFFHPVEKTVWKYANGGTWTITDDQHVLTMGGSGTSGTLRFHADNGESFTATFGVHNYKRWCDIVTNLAADETGMVINQQYYSQKNREEARERQLSNYQVKNAKGRNFQIVYTEAEGNDLHANLIIG
# How the values were obtained:
# Experiment in all cases: glycan array binding signal (z-score within array); higher = stronger binding
# Details in all cases: glycan notation: IUPAC condensed, linker removed
# [1] = target: Fuc(a1-2)Gal(b1-3)GalNAc(b1-4)[Neu5Ac(a2-3)]Gal(b1-4)Glc
# In short: (§1)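 The binding signal is a Z-score computed within each array and averaged over linkers. Arrays of the same protein sequence at different concentrations or buffers were also averaged together. Data originate from 3228 arrays in the Consortium for Functional Glycomics database, kept only where the protein sequence was available.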
# [2] = target: Fuc(a1-2)Gal(b1-3)GlcNAc(b1-3)[Gal(b1-4)GlcNAc(b1-6)]Gal(b1-4)Glc
# In short: as §1
# [3] = target: Fuc(a1-2)Gal(b1-4)GlcNAc(b1-3)Gal(b1-4)GlcNAc
# In short: as §1
# [4] = target: Fuc(a1-2)Gal(b1-4)GlcNAc(b1-3)[Fuc(a1-3)[Gal(b1-4)]GlcNAc(b1-6)]Gal(b1-4)Glc
# In short: as §1
# [5] = target: Fuc(a1-2)Gal(b1-4)[Fuc(a1-3)]GlcNAc(b1-3)Gal(b1-4)[Fuc(a1-3)]GlcNAc
# In short: as §1
# [6] = target: Fuc(a1-2)[Gal(a1-3)]Gal(b1-4)GlcNAc(b1-3)[Fuc(a1-2)[Gal(a1-3)]Gal(b1-4)GlcNAc(b1-6)]GalNAc
# In short: as §1
# [7] = target: Fuc(a1-2)[Gal(a1-3)]Gal(b1-4)GlcNAc(b1-6)GalNAc
# In short: as §1
# [8] = target: Fuc(a1-2)[GalNAc(a1-3)]Gal(b1-3)GlcNAc(b1-2)Man(a1-3)[Fuc(a1-2)[GalNAc(a1-3)]Gal(b1-3)GlcNAc(b1-2)Man(a1-6)]Man(b1-4)GlcNAc(b1-4)GlcNAc
# In short: as §1
# [9] = target: Fuc(a1-2)[GalNAc(a1-3)]Gal(b1-4)GlcNAc(b1-3)Gal(b1-4)GlcNAc
# In short: as §1
# [10] = target: Fuc(a1-3)[Gal(b1-4)]GlcNAc(b1-2)Man(a1-3)[Fuc(a1-3)[Gal(b1-4)]GlcNAc(b1-2)Man(a1-6)]Man(b1-4)GlcNAc(b1-4)[Fuc(a1-6)]GlcNAc
# In short: as §1
# [11] = target: Fuc(a1-3)[Gal(b1-4)]GlcNAc(b1-6)GalNAc
# In short: as §1
# [12] = target: Gal(a1-3)Gal(b1-4)GlcNAc(b1-2)Man(a1-3)[Gal(a1-3)Gal(b1-4)GlcNAc(b1-2)Man(a1-6)]Man(b1-4)GlcNAc(b1-4)GlcNAc
# In short: as §1
# [13] = target: Gal(b1-3)[Fuc(a1-4)]GlcNAc
# In short: as §1
# [14] = target: Gal(b1-3)[Neu5Ac(a2-6)]GalNAc
# In short: as §1
# [15] = target: Gal(b1-4)GlcNAc(b1-2)Man(a1-3)[Gal(b1-4)GlcNAc(b1-2)Man(a1-6)]Man(b1-4)GlcNAc(b1-4)GlcNAc
# In short: as §1
# [16] = target: Gal(b1-4)GlcNAc(b1-2)Man(a1-3)[Gal(b1-4)GlcNAc(b1-2)Man(a1-6)][GlcNAc(b1-4)]Man(b1-4)GlcNAc(b1-4)[Fuc(a1-6)]GlcNAc
# In short: as §1
# [17] = target: Gal(b1-4)GlcNAc(b1-2)Man(a1-3)[GlcNAc(b1-4)][Gal(b1-4)GlcNAc(b1-2)Man(a1-6)]Man(b1-4)GlcNAc(b1-4)GlcNAc
# In short: as §1
# [18] = target: Gal(b1-4)GlcNAc(b1-2)Man(a1-6)Man(b1-4)GlcNAc(b1-4)GlcNAc
# In short: as §1
# [19] = target: Gal(b1-4)GlcNAc(b1-2)Man(a1-6)[GlcNAc(b1-2)Man(a1-3)]Man(b1-4)GlcNAc(b1-4)GlcNAc
# In short: as §1
# [20] = target: Gal(b1-4)GlcNAc(b1-3)Gal(b1-3)GalNAc
# In short: as §1
# [21] = target: Gal(b1-4)GlcNAc(b1-3)Gal(b1-4)GlcNAc(b1-3)Gal(b1-4)GlcNAc(b1-2)[Gal(b1-4)GlcNAc(b1-3)Gal(b1-4)GlcNAc(b1-3)Gal(b1-4)GlcNAc(b1-6)]Man(a1-6)[Gal(b1-4)GlcNAc(b1-3)Gal(b1-4)GlcNAc(b1-3)Gal(b1-4)GlcNAc(b1-2)Man(a1-3)]Man(b1-4)GlcNAc(b1-4)[Fuc(a1-6)]GlcNAc
# In short: as §1
# [22] = target: Gal(b1-4)GlcNAc(b1-3)Gal(b1-4)GlcNAc(b1-3)GalNAc
# In short: as §1
# Gal6S(b1-4)Glc = target: Gal6S(b1-4)Glc
# In short: as §1
# Gal6S(b1-4)GlcNAc = target: Gal6S(b1-4)GlcNAc
# In short: as §1
# [23] = target: GlcNAc(a1-3)Gal(b1-4)GlcNAc
# In short: as §1
# [24] = target: GlcNAc(a1-4)Gal(b1-4)GlcNAc
# In short: as §1
# [25] = target: GlcNAc(a1-4)Gal(b1-4)GlcNAc(b1-3)Gal(b1-4)Glc
# In short: as §1
# [26] = target: GlcNAc(a1-4)Gal(b1-4)GlcNAc(b1-3)Gal(b1-4)GlcNAc
# In short: as §1
# [27] = target: GlcNAc(a1-4)Gal(b1-4)GlcNAc(b1-3)Gal(b1-4)GlcNAc(b1-3)Gal(b1-4)GlcNAc
# In short: as §1
# [28] = target: GlcNAc(a1-4)Gal(b1-4)GlcNAc(b1-3)Gal(b1-4)[Fuc(a1-3)]GlcNAc(b1-3)Gal(b1-4)[Fuc(a1-3)]GlcNAc
# In short: as §1
binder,measurement,setting,value
B1,glycan array binding signal (z-score),[1],-0.338
same,glycan array binding signal (z-score),[2],-0.321
same,glycan array binding signal (z-score),[3],-0.335
same,glycan array binding signal (z-score),[4],-0.328
same,glycan array binding signal (z-score),[5],-0.306
same,glycan array binding signal (z-score),[6],-0.325
same,glycan array binding signal (z-score),[7],-0.34
same,glycan array binding signal (z-score),[8],0.338
same,glycan array binding signal (z-score),[9],0.292
same,glycan array binding signal (z-score),[10],-0.33
same,glycan array binding signal (z-score),[11],-0.33
same,glycan array binding signal (z-score),[12],-0.321
same,glycan array binding signal (z-score),[13],-0.333
same,glycan array binding signal (z-score),[14],0.823
same,glycan array binding signal (z-score),[15],-0.338
same,glycan array binding signal (z-score),[16],-0.334
same,glycan array binding signal (z-score),[17],-0.342
same,glycan array binding signal (z-score),[18],-0.337
same,glycan array binding signal (z-score),[19],3.01
same,glycan array binding signal (z-score),[20],1.12
same,glycan array binding signal (z-score),[21],-0.33
same,glycan array binding signal (z-score),[22],0.602
same,glycan array binding signal (z-score),Gal6S(b1-4)Glc,-0.323
same,glycan array binding signal (z-score),Gal6S(b1-4)GlcNAc,-0.336
same,glycan array binding signal (z-score),[23],3.12
same,glycan array binding signal (z-score),[24],3.11
same,glycan array binding signal (z-score),[25],3.37
same,glycan array binding signal (z-score),[26],4.43
same,glycan array binding signal (z-score),[27],6.33
same,glycan array binding signal (z-score),[28],3.01
